Screening results from PubChem BioAssay.
A selection: hits, their analogues and other compounds. The true share with any hit is near 19%.
DT40 TDP1 CPT: DT40-hTDP1 cell growth loss with CPT; 420,000 tested, 12% active; chicken DT40 Tdp1-/-;hTDP1 cells + 20 nM CPT, ATP luminescence, 48 h; Potency, µM (titrated, usually from 46.2 µM), inactives show at the highest dose activity change, negative = growth inhibition, actives largely listed as inhibitors; AID 686979; further: potency means the concentration at half of the fitted maximal effect; nearly all actives have a fitted effect of over 55% in size
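Chicken DT40 Tdp1-/- cells complemented with human TDP1, 400 cells/well, exposed to compounds plus 20 nM camptothecin for at least 48 h at 37 C; viability read as ATP content by CellTiter-Glo luminescence.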
Giardia kill: kills Giardia lamblia; Giardia lamblia trophozoite viability; activity change, % at 7.66 µM, hits read low; 340,000 tested, 0.15% active; AID 540267; in the data active means activity change below about -80%; inconclusive means between about -30% and that limit;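 further: parasites exposed to compound for two days anaerobically before the ATP read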
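Anaerobic 48 hrs incubation at 37 deg C of 100 trophozoites/well with test compounds; ATPLite 1-Step luminescence, 15-30 min RT, reports cellular ATP as viability.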
DT40 TDP1 no CPT: qHTS for Inhibitors of human tyrosyl-DNA phosphodiesterase 1 (TDP1): qHTS in cells in absence of CPT; 420,000 tested, 15% active; DT40 Tdp1-/- hTDP1 cells, no CPT, ATP luminescence, 48 h; Potency, µM (titrated, usually from 46.2 µM), inactives show at the highest dose activity change, negative = growth inhibition, usual class: inhibitors; further: potency means the concentration at half of the fitted maximal effect; nearly all actives have a fitted effect of over 55% in size
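Growth of hTDP1-complemented DT40 Tdp1-knockout cells is measured by ATP luminescence after at least 48 hr compound exposure at 37 °C, with DMSO substituting for the 20 nM CPT used in the parallel screen.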
IL1B secr inh: inhibitors of inflammasome signaling (IL-1 beta secretion) | AID 743279 | THP-1 LPS/ATP IL-1B secretion, AlphaLISA, 16 h; hits give low values | 360,000 tested, 4.7% active | activity change, % at 57.5 µM; in the data active means activity change below about -50%; inconclusive means mostly about -30% to -49%
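THP-1 cells pretreated 1 hr with compounds (up to 57.5 uM final), then stimulated with LPS (250 ng/mL final) plus ATP (1.25 mM final); secreted IL-1B measured by AlphaLISA after 16 hr, decreased signal indicating inhibition.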
ELG1 repair inh: inhibitors of ELG1-dependent DNA repair in HEK293T cells. AID 504467. 330,000 tested, 2.3% active. HEK293T ELG1-luciferase reporter, luminescence, 16 h; DNA damage induced by 5-fluorouridine. Potency, µM (series often up to 46.1 µM), for inactives: top-dose activity change, negative = inhibition, most hits filed as inhibitors; further: potency means the concentration at half of the fitted maximal effect; nearly all actives have a fitted effect of over 55% in size
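Overnight (16 hr) co-exposure of 2,000 cells/well to 5-fluorouridine and compound at 37 °C preceded detection. Luciferase was quantified via ONE-Glo luminescence; loss of signal denotes inhibition.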
TDP1 block: TDP1 (human) enzyme inhibition; Q9NUW8; recombinant TDP1, AlphaScreen DNA substrate cleavage; 350,000 tested, 0.28% active; Potency, µM (highest dose often 130 µM), for inactives: at the top dose activity change, negative = inhibition, actives largely listed as inhibitors; further: potency means the concentration at half of the fitted maximal effect; nearly all actives have a fitted effect of over 40% in size
Target sequence (Q9NUW8 whole entry, looked up): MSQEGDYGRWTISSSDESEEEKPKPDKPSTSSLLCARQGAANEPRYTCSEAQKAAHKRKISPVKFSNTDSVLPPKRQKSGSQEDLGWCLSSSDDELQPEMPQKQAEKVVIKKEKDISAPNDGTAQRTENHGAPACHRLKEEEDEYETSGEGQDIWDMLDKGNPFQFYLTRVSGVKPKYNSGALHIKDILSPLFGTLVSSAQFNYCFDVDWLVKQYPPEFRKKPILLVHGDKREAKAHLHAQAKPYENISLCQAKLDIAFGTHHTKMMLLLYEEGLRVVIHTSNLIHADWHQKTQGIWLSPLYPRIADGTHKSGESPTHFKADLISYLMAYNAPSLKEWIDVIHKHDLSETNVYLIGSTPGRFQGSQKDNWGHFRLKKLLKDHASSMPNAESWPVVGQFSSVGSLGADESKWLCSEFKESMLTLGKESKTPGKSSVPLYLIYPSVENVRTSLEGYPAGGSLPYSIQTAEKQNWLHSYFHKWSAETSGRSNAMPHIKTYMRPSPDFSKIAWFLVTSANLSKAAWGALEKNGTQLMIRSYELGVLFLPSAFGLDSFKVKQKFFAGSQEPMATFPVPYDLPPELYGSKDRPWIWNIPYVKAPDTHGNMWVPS
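Enzyme-compound mixtures sat 15 min at room temperature, followed by a 5 min reaction with 15 nM final substrate and 10 min with AlphaScreen beads. Recombinant human Tdp1 was used at 1 nM final.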
The depositor's hits bear a star; i = inactive; ? = inconclusive; / = not tested or not shown; [ ] = remark or other dose. Unless noted, the call rests on the fitted dose curve; in most records, active means well fitted curve in the direction sought with a large enough effect; inconclusive means small, poorly fitted or top-dose-only effect, or another doubt; inactive means no such curve, though single readings can be large; an effect the other way counts as inactive or inconclusive. On the % scale 0 is the no-effect control and ±100 the full control effect.

SMILES | DT40 TDP1 CPT | Giardia kill | DT40 TDP1 no CPT | IL1B secr inh | ELG1 repair inh | TDP1 block
Cc1nn(Cc2cccc(C(=O)Nc3ccn(Cc4c(F)c(F)cc(F)c4F)n3)c2)c(C)c1[N+](=O)[O-] | ? | -1.9 | ? | -20.0 | 20.6µM* | 2.6%
CCCc1ccc(OC(C)C(=O)Nc2sc3c(c2C(=O)OC)CCCCC3)cc1 (centres undefined) | ? | / | ? | / | / | -8.4%
COc1cccc(CN(C)C(=O)C2CCCN(C(=O)c3ccc(Cl)cc3)C2)c1 (centres undefined) | 20.6µM* | / | ? | 11.9 | / | /
Cc1c(CCC(=O)N2CCC(C(=O)O)CC2)c(=O)oc2cc3oc4c(c3cc12)CCCC4 | ? | 10.5 | 14.6µM* | -11.2 | 23.7% | /
OCCN1CCN(c2nc(-c3ccccc3)c3cc(Br)ccc3n2)CC1 | ? | 11.0 | 9.2µM* | -78.8* | ? | /
COc1cc(C(=O)NCCSc2ccccc2)cc(OC)c1OC | -3.3% | 12.6 | ? | 15.4 | -3.5% | 0.7%
O=C(Nc1ccc(S(=O)(=O)Nc2ccccc2)cc1)c1ccc(CN2CCOCC2)cc1 | ? | 13.9 | ? | ? | -23.7% | 1.2%
O=C1CCCN1c1ccc(C(=O)N(Cc2nnc(-c3ccc(Cl)cc3)o2)C2CC2)cc1 | ? | -11.7 | ? | -14.0 | -4.8% | -6.9%
CCNc1ccc(C2(O)C(=O)c3ccccc3C2=O)cc1 | 12.3% | 4.5 | 6.1% | 0.0 | 11.6% | 0.6%
Cc1ccc(NC(=O)CSc2nc3ccc(Nc4nc(N5CCOCC5)nc(N5CCOCC5)n4)cc3s2)cc1 | ? | -7.9 | 18.4µM* | 20.7 | ? | 1.0%
COCCNc1nc(NCCOc2ccccc2Cl)c2sccc2n1 | 13µM* | / | 16.4µM* | -22.9 | / | /
O=[N+]([O-])c1cc2no[n+]([O-])c2cc1N1CCCCC1 | 0.581µM* | -27.6 | 0.92µM* | -78.4* | / | /
COc1ccc(CNc2nc3c(S(=O)(=O)c4ccccc4)nnn3c3ccc(Cl)cc23)cc1 | ? | / | -26.7% | / | / | -1.0%
Fc1ccc(N2CCN(c3ncnc4c3nnn4Cc3ccccc3Cl)CC2)cc1 | ? | 1.5 | 14.6µM* | -10.4 | / | /
Cn1c2ccccc2c2cc(/C=C(\NC(=O)c3ccccc3)C(=O)O)ccc21 | 10.9% | -5.8 | -9.2% | 18.1 | -9.7% | -4.8%
COc1cc2ncnc(N[C@H](C)c3ccccc3)c2cc1OC | 18.4µM* | 8.4 | 23.1µM* | 39.9 | ? | /
O=C(Nc1ccc(NC(=O)c2ccc([N+](=O)[O-])o2)cc1Cl)c1ccco1 | ? | -92.4* | ? | / | -2.1% | 0.7%
COc1cc(Cl)c(C)cc1NC(=O)CSc1sc2c(O)cc(=O)[nH]c2c1C#N | -14.1% | 6.6 | 0.1% | 41.5 | 13.6% | -4.5%
CC(C)(C)[C@H]1COC(=O)[C@H](NC(=O)OCC2c3ccccc3-c3ccccc32)C/C=C\C[C@@H](CC(=O)N(CCO)Cc2ccccc2)C(=O)N1 | 9.2µM* | -23.4 | 23.1µM* | -27.1 | 10.3µM* | 1.6%
CCCn1nc(NC(=O)c2ccco2)c2cc3ccccc3nc21 | 23.1µM* | 2.6 | 14.6µM* | -3.7 | ? | 0.0%
CC(Oc1ccccc1)C(=O)N=C1SC2CS(=O)(=O)CC2N1CCc1ccccc1 (centres undefined) | -4.2% | 5.1 | 0.0% | 10.7 | 2.8% | 2.2%
COC(=O)CNC(=O)C(NC(=O)OCc1ccccc1)C(C)C (centres undefined) | 10.9% | -10.0 | 3.5% | 5.3 | 3.7% | 0.5%
COC(=O)c1c(NC(=O)CCl)sc(C(=O)N2CCOCC2)c1C | ? | 18.1 | 5.17µM* | -97.7* | ? | 6.1%[0.0935 µM]
O=C(Cn1ncn2c(cc3sccc32)c1=O)NC1CCCC1 | -4.8% | 13.5 | -11.6% | -21.6 | 16.5% | 2.0%
CCOC(=O)C1=CCN(S(=O)(=O)c2ccccc2F)C1c1ccc(Cl)cc1 (centres undefined) | ? | / | ? | 9.9 | / | /
SMILES | DT40 TDP1 CPT | Giardia kill | DT40 TDP1 no CPT | IL1B secr inh | ELG1 repair inh | TDP1 block
Cc1nc(N2CCOCC2)c2c(C)c(C(=O)Nc3ccc(F)cc3F)sc2n1 | -28.0% | 10.1 | ? | -68.3* | ? | 0.0%
Cc1cccc(C)c1NC(=O)C(c1ccccc1)N1CCN(C)CC1 (centres undefined) | -1.2% | / | -24.1% | -13.4 | / | /
Cn1c(C(=O)N2CCCC(C(=O)NCc3ccc4c(c3)OCO4)C2)cc2sccc21 (centres undefined) | ? | -18.3 | 23.1µM* | 3.2 | ? | 5.9%
O=C(Nc1cccnc1)c1cccc(NC(=O)c2ccco2)c1 | -12.6% | -3.0 | ? | -3.3 | -18.6% | 1.0%
CCCc1nnc(NC(=O)CCS(=O)(=O)c2ccccc2)s1 | 2.31µM* | 17.3 | 5.17µM* | -58.3* | -3.2% | -13.1%
Cc1c(S(=O)(=O)NC2CCCCCC2)c(=O)n(C)c(=O)n1C | -17.2% | -27.2 | -10.6% | 2.3 | ? | /
CCCCOc1ccccc1Cn1c(=O)sc2ccccc21 | ? | / | ? | / | / | -4.2%
O=C(c1ccccc1)c1cccc(NC(=O)c2ccco2)c1 | ? | -3.8 | ? | -18.4 | ? | 9.1%
C=CC(=O)N1C/C(=C/c2ccc(Cl)cc2)C(=O)/C(=C\c2ccc(Cl)cc2)C1 | 0.231µM* | -12.1 | 0.411µM* | -115.2* | / | /
CNS(=O)(=O)c1ccc2ccccc2c1 | -4.7% | -23.6 | 5.0% | -16.2 | ? | 1.4%
Cc1ccsc1C(=O)N/N=C/C=C/c1ccccc1[N+](=O)[O-] | 20.6µM* | 8.5 | ? | -4.2 | ? | 7.8%
Cc1cc(NCc2ccco2)n2ncnc2n1 | -4.8% | -6.9 | 3.5% | 23.8 | ? | -2.6%
Cc1cccc(OCC(=O)N/N=C\c2cn(C)c3ccccc23)c1 | 19.0% | 9.0 | ? | -1.6 | 5.8µM* | 5.6%
COc1cc(OC)c(C2=NOC(C(=O)N3CCCc4ccccc43)C2)cc1Cl (centres undefined) | 13µM* | -8.3 | ? | -25.1 | ? | 7.9%
Cc1csc(NC(=O)C2=NN(c3ccccc3)C(=O)CC2)n1 | -3.3% | 15.0 | 7.1% | 18.0 | 8.8% | 0.0%
CCOC(=O)c1c(CN2CCN(CCO)CC2)n(-c2ccccc2)c2cc(Br)c(O)cc12 | ? | -12.1 | 18.4µM* | -81.0* | ? | 6.8%
COc1cccc(C(=O)N2CCN(c3nc4cc(C)cc(C)c4cc3C#N)CC2)c1 | 23.1µM* | / | 16.4µM* | -21.8 | / | /
